Assay outcomes: PubChem BioAssay, National Center for Advancing Translational Sciences (NCATS)
MCF10A rerep – induces DNA re-replication in MCF 10a normal breast cells | MCF 10A DNA re-replication, Hoechst nuclear intensity, 48 h | Potency, µM (highest dose often 46.1 µM), actives largely listed as activators | actives 2.9% (n = 350,000) | AID 624296; also: nearly all actives have a fitted effect of over 50% in size
SW480 rerep – inducers of DNA re-replication in SW480 colon cancer cells; SW480 DNA re-replication, Hoechst DNA content imaging, 48 h; Potency, µM (doses to about 46.1 µM), usual class: activators; actives 1.8% (n = 340,000); also: nearly all actives have a fitted effect of over 55% in size
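Hoechst fluorescence of nuclei (405 nm excitation, 500-530 nm emission) measured by plate-scanning imager after 48 hr compound exposure at 37 C; re-replication scored as increased number of nuclei with elevated intensity.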
ELG1 genotoxic – inducers of genotoxicity in HEK293T ELG1-luciferase cells. HEK293T ELG1-luciferase reporter, luminescence, 16 h. Potency, µM (doses to about 46 µM), actives largely listed as activators. actives 1.3% (n = 330,000). AID 504466; also: nearly all actives have a fitted effect of over 60% in size
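After overnight (16 hr) compound treatment at 37 °C, ELG1-luciferase HEK293T cells were lysed with ONE-Glo; luminescence quantified 30 min later at room temperature.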
ELG1 repair inh – blocks ELG1-dependent DNA repair in HEK293T cells; HEK293T ELG1-luciferase reporter, luminescence, 16 h; DNA damage induced by 5-fluorouridine; Potency, µM (highest dose often 46.1 µM), hits mostly inhibitors; actives 2.3% (n = 330,000); also: nearly all actives have a fitted effect of over 55% in size
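5-Fluorouridine DNA damage + compound/DMSO, 2,000 cells/well, 16 h, 37 °C/5% CO2. ONE-Glo, 30 min RT, luminescence. Readout = decrease in reporter signal.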
A-T KAP1 phos – potential ataxia-telangiectasia treatment | F2112 A-T fibroblasts, KAP-1 phosphorylation AlphaLISA; neocarzinostatin DNA damage 30 min before lysis | Potency, µM (doses to about 57.5 µM), actives largely listed as activators | actives 0.19% (n = 320,000) | AID 485349; also: nearly all actives have a fitted effect of over 45% in size
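ATM-like activity read as KAP-1 phosphorylation via AlphaLISA donor/acceptor antibody pairs after lysis and 6 hr at 25C. Cells were ATM-null patient fibroblasts (F2112, hTERT), dosed 60 min, then exposed to the DSB inducer NCS for 30 min.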
p53 reactivator – re-activators of mutant p53. H1299 p53-A138V BP100-luciferase reporter, luminescence, 24 h. AID 504706. actives 0.063% (n = 320,000). Potency, µM (series often up to 92.2 µM), actives largely listed as activators; also: nearly all actives have a fitted effect of over 45% in size
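p53-null H1299 cells stably carrying temperature-sensitive p53-A138V and a BP100-luciferase reporter were pinned with compounds (4-point, 1:5 series) and held 24 hrs at 37 deg C. Luminescence was read 10 min after detection reagent.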
A number is an active result; . = inactive; ? = inconclusive; / = no result given; [ ] = remark or other dose. Only some compounds are listed: those with a hit (about 7.1% of all), similar ones and a draw of the others. Calls follow the shape of the dose curve; as a rule, active = well fitted curve in the direction sought with a large enough effect; inconclusive = small, poorly fitted or top-dose-only effect, or another doubt; inactive = no such curve, though single readings can be large; an effect the other way counts as inactive or inconclusive.

SMILES | MCF10A rerep | SW480 rerep | ELG1 genotoxic | ELG1 repair inh | A-T KAP1 phos | p53 reactivator
CN1CCN(NC(=O)c2cccc(S(=O)(=O)N3CCCCCC3)c2)CC1 | . | . | . | . | . | .
COc1cccc(NC(=O)C2CCOC2=O)c1 (stereo unspecified) | . | . | / | / | / | /
CC(C)/C=C1\CC/C(=C\c2ccc(N(C)C)cc2)C1=O | ? | ? | 9.2µM | ? | . | ?
Cc1cc(C)n(CCCNC(=O)c2ccc(C)o2)n1 | . | . | . | . | . | .
O=C(NCCCc1ccccc1)c1cccc(NC(=O)C2CCCC2)c1 | ? | . | / | / | / | /
NC(=O)CSc1nc(C23CC4CC(CC(C4)C2)C3)nc2ccccc12 | ? | . | ? | . | . | .
CC1CCCCC1NC(=O)CN1C(=O)NC(C)(c2cccc(Br)c2)C1=O (stereo unspecified) | . | . | . | . | . | .
CCCc1cc(=O)[nH]c(SCC(=O)N2c3ccccc3NC(=O)C2(C)C)n1 | . | . | . | . | . | .
Cc1ccc(Cl)cc1N1CCN(C(=O)C2CCN(c3nnc(-n4cccc4)s3)CC2)CC1 | ? | . | ? | 8.2µM | . | .
CN1CCN(c2ccc(NC(=O)c3ccc([N+](=O)[O-])o3)cc2Cl)CC1 | 1.5µM | 1.5µM | ? | ? | . | .
CCc1nc(SCC(=O)Nc2ccccc2OC)c2c(C)c(C)sc2n1 | 21µM | . | . | ? | . | .
C/C(=N/NC(=O)c1ccc(Br)o1)C(C)C | . | 0.52µM | . | . | . | ?
CCOC(=O)C(=Cc1ccc(F)cc1)C(=O)OCC | / | / | . | ? | . | .
CCOC(=O)COc1cc(N)c(Cl)cc1Cl | 6.5µM | . | . | . | . | .
COc1ccc(-c2cc(C(=O)N3CCOCC3)no2)cc1OC | . | . | ? | ? | . | ?
Cc1ccc(S(=O)(=O)N2CCC(=O)N(C(COCc3ccc(Cl)c(Cl)c3)Cc3ccccc3)CC2)cc1 (stereo unspecified) | 23µM | . | . | . | . | .
Cc1ccccc1OCCc1c(C)[nH]c(=S)[nH]c1=O | ? | 3.66µM | ? | ? | . | .
COc1cccc(Cn2ncc3c4sc(B(O)O)cc4n(C)c3c2=O)c1 | / | / | / | / | . | /
Cc1cccc(N2CCN(S(=O)(=O)c3c(C)noc3/C=C/N(C)C)CC2)c1C | ? | . | . | . | . | .
CCOc1ccc2nc(N3CCC(C(=O)N4CCN(c5ccccn5)CC4)CC3)sc2c1 | . | . | 7.3µM | 12µM | . | .
O=C(CSc1nc2ccccc2s1)Nc1cc(S(=O)(=O)N2CCOCC2)ccc1Cl | . | . | . | 23µM | . | .
CCc1ccc(N=C2NC(=O)/C(=C/c3cc(OC)c(OC)c(OC)c3)S2)cc1 | 11.6µM | ? | . | ? | . | /
O=C(NC(=S)NNC(=O)c1cccs1)c1ccccc1 | . | . | ? | . | . | .
COc1ccc2c(-c3ccccc3)cc(SCC(N)=O)nc2c1 | ? | ? | . | . | . | .
Cc1[nH]c2ccccc2c1SCC(=O)NNC(=O)Nc1ccc(OC(F)(F)F)cc1 | 13µM | . | . | ? | . | .
SMILES | MCF10A rerep | SW480 rerep | ELG1 genotoxic | ELG1 repair inh | A-T KAP1 phos | p53 reactivator
CC(C)[C@H](NS(=O)(=O)c1ccc2c(c1)OCCO2)C(=O)OCC(=O)Nc1cc(Cl)ccc1Cl | ? | . | . | 18µM | . | .
O=C(CCl)N1CCN(S(=O)(=O)c2ccc3ccccc3c2)CC1 | 15µM | ? | . | . | . | .
CCC(OC(=O)C(NC(=O)c1ccccc1)c1ccccc1)C(=O)Nc1cc(C)on1 (stereo unspecified) | 5.8µM | ? | . | ? | . | .
CC1(C)Cc2c(sc3nc(N/N=C/c4ccccc4)[nH]c(=O)c23)CO1 | . | . | . | . | . | .
Cc1cccc(NC(=O)CSc2nnc(CNC(=O)c3ccco3)o2)c1 | . | . | . | . | . | .
COC(=O)Cc1cn(-c2ncc(C(F)(F)F)cc2Cl)c2ccccc12 | . | . | . | . | / | .
O=C(CC(=O)c1ccccc1)Nc1ccccc1C(F)(F)F | . | . | . | ? | . | ?
COC(=O)c1ccccc1NC(=O)CN1CCN(c2ccccn2)CC1 | . | . | . | . | . | .
CC(=O)c1ccc(N2CCN(CC(=O)Nc3ccc4c(c3)OCCO4)CC2)cc1 | . | . | . | . | . | .
O=S(=O)([N-]c1nc2ccccc2nc1-n1cc[n+](Cc2ccccc2)c1)c1ccc(Cl)cc1 | 18µM | 18µM | . | ? | 20µM | .
Cc1cc(Nc2ccc(C)c(Cl)c2)nc(N2CCOCC2)n1 | ? | ? | . | 20.6µM | . | .
COc1ccc(NC(=O)c2cc(-c3ccc(C)cc3)on2)cc1OC | ? | . | . | . | . | .
CCc1nc2ccc(Cc3ccc4nc(CC)[nH]c4c3)cc2[nH]1 | . | 3.3µM | . | . | . | .
COc1ccccc1NC(=O)COC(=O)/C=C/c1ccc(OC)c(OC)c1 | . | . | . | . | . | .
CCN(CC)CCCNc1oc(/C=C/c2ccccc2)nc1C#N | ? | 21µM | . | ? | . | .
CCCCCCCCCNC(=O)[C@H](NC(=O)COc1ccccc1)[C@@H]1NC(C(=O)OC)C(C)(C)S1 (stereo partly specified) | 6.51µM | . | / | / | / | /
Cc1ccc(C)c(-n2c(=O)c(C#N)cc3c(=O)n4ccccc4nc32)c1 | ? | . | . | . | . | .
CCOC(=O)N1CCN(C(=O)CCSc2ccccc2)CC1 | . | . | 9.2µM | ? | . | ?
Cc1oc(C)c2c(=O)ccc3c(c12)OC(N)=C(C#N)C3c1ccccc1 (stereo unspecified) | ? | . | . | . | . | .
COc1cc2nc(CN3CCN(S(=O)(=O)c4cc(C)ccc4C)CC3)[nH]c(=O)c2cc1OC | . | . | . | 14.6µM | . | .
COc1ccc2oc(C(=O)N3CCN(S(=O)(=O)c4cccc([N+](=O)[O-])c4)CC3)c(C)c2c1 | . | . | . | 7.3µM | . | .
CC1=CC(c2ccccc2)=Nc2ccc(C)cc2N1 | . | . | 11.6µM | ? | . | ?
Cn1cc(S(=O)(=O)N2CCCC2)cc1C(=O)O | . | . | . | . | . | .
